Screening results: PubChem, National Center for Advancing Translational Sciences (NCATS)
nsP2pro primary: Primary qHTS for inhibitors of NSP2Pro chikungunya virus (CHIKV) | FRET peptide cleavage, nsP2pro, fluorescence 1 h | 31,000 compounds, 1.1% hits | AID 1964107, 2024 | Polyprotein P1234 (Chikungunya virus (strain S27-African prototype)), Q8JUX6 | Potency, µM (series often up to 24.9 µM), for the others: top-dose activity change, negative = inhibition, actives largely listed as inhibitors; note: nearly all actives have a fitted effect of over 60% in size
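Recombinant nsP2pro (150 nM) was preincubated with compound 15 min at room temperature in 10 mM Tris-HCl pH 8.0, 0.01% Tween 20. Peptide 2 FRET substrate (2.5 uM) was then added and fluorescence read after 1 h. Seven-point series, up to 25 uM.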
nsP2 cell sec: Secondary cell base assay for inhibitors of NSP2Pro Chikungunya virus (CHIKV). shares compounds with nsP2pro primary. cell-based CHIKV nsP2 protease reporter assay. Potency, µM (top dose mostly 51.1 µM), for inactives: top-dose activity change, negative = inhibition, hits mostly inhibitors. 450 compounds, 10% hits. AID 1964100, 2024; note: nearly all actives have a fitted effect of over 70% in size
NSP2 full ctr: Selectivity profile for inhibitors of NSP2Pro chikungunya virus (CHIKV): Full length NSP2 enzyme counterscreen (CHIKV-NSP2) | Full-length CHIKV NSP2 protease enzymatic counterscreen | AID 1964101, 2024 | Potency, µM (highest dose often 50.7 µM), without a hit: at the highest dose activity change, negative = inhibition, most hits filed as inhibitors | 410 compounds, 39% hits | shares compounds with nsP2pro primary; note: nearly all actives have a fitted effect of over 65% in size
Furin counterscr: Selectivity profile for inhibitors of NSP2Pro chikungunya virus (CHIKV): Human furin counterscreen | shares compounds with nsP2pro primary | Recombinant human furin enzymatic counterscreen, fluorogenic substrate | Potency, µM (series often up to 50.6 µM), without a hit: top-dose activity change, negative = inhibition, actives largely listed as inhibitors | 410 compounds, 6% hits | AID 1964102, 2024
Target sequence (P09958 whole entry, looked up): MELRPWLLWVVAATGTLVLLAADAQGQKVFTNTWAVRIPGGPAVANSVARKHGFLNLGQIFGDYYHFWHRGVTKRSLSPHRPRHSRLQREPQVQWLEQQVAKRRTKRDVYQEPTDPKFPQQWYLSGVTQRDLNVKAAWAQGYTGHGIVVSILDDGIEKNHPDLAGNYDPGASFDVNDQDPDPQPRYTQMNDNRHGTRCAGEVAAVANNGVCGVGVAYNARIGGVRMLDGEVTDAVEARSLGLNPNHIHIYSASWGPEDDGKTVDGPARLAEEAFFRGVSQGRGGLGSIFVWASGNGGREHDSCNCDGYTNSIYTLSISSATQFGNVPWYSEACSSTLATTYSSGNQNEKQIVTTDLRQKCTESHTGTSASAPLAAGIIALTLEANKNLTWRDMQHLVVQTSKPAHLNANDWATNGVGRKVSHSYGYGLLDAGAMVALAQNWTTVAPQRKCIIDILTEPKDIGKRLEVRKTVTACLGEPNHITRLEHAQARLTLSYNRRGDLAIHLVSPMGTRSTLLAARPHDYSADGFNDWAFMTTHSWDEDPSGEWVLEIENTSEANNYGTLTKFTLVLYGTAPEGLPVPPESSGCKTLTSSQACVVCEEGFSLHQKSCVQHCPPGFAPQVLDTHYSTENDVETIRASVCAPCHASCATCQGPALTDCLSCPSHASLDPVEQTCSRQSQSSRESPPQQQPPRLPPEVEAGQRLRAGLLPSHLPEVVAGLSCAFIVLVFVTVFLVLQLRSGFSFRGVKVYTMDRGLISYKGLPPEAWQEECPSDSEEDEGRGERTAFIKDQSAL
nsP2 NS23 pep: Selectivity profile for inhibitors of NSP2Pro chikungunya virus (CHIKV): Endogenous NS2/3 peptide Counterscreen. AID 1964103, 2024. 410 compounds, 34% hits. shares compounds with nsP2pro primary. Purified CHIKV nsP2 protease, endogenous NS2/3 peptide cleavage. Potency, µM (titrated, usually from 51 µM), for inactives: at the top dose activity change, negative = inhibition, most hits filed as inhibitors; note: nearly all actives have a fitted effect of over 55% in size
Papain cs: Selectivity profile for inhibitors of NSP2Pro chikungunya virus (CHIKV): Papain Counterscreen. shares compounds with nsP2pro primary. purified papain protease activity, enzymatic inhibition. Potency, µM (top dose mostly 51 µM), for the others: top-dose activity change, negative = inhibition, most hits filed as inhibitors. 410 compounds, 5% hits
nsP2pro confirm: Confirmatory qHTS for inhibitors of NSP2Pro chikungunya virus (CHIKV); shares compounds with nsP2pro primary; CHIKV nsP2 protease enzymatic activity, qHTS; Potency, µM (top dose mostly 25.5 µM), for inactives: at the top dose activity change, negative = inhibition, usual class: inhibitors; 410 compounds, 43% hits; AID 1964105, 2024; note: nearly all actives have a fitted effect of over 75% in size
HCV NS3 4A cs: Selectivity profile for inhibitors of NSP2Pro chikungunya virus (CHIKV): NS34A-HCV Counterscreen; shares compounds with nsP2pro primary; HCV NS3/4A protease biochemical counterscreen; Potency, µM (highest dose often 50.9 µM), usual class: inhibitors; 410 compounds, 20% hits; AID 1964106, 2024; note: nearly all actives have a fitted effect of over 55% in size
* marks the source's active call; other numbers are inactive results; ! = a repeat was not active; [ ] = another dose, or the depositor's remark. This is one part of a sample in which hits are shown more often than they occur. Calls come from the whole dose curve. % is set by controls: 0 for no effect and ±100 for the full control effect; potency is the fitted concentration of half-maximal effect.

COCCn1c(C)cnc1CCNC(=O)NCC(C)C was read as nsP2pro primary inactive.
`Nc1ccccc1OC1=NS(=O)(=O)c2ccccc21` gave nsP2pro primary 10µM*, nsP2 cell sec 7%, NSP2 full ctr inconclusive, Furin counterscr -5%, nsP2 NS23 pep -11%, Papain cs -5%, nsP2pro confirm -6% and HCV NS3 4A cs inactive.
O=C(NCC1CC1)C1CN(Cc2ccccc2)C(=O)N1 (stereo not given) was read as nsP2pro primary 5%[39.2 µM].
For Cn1ccc(C(=O)NCc2nnc3n2C(C(=O)NCC2CC2)CC3)n1 (stereo not given) the results were nsP2pro primary 7.9µM*, nsP2 cell sec 10%, NSP2 full ctr inconclusive, Furin counterscr -6%, nsP2 NS23 pep inconclusive, Papain cs 3%, nsP2pro confirm inconclusive and HCV NS3 4A cs 11µM*.
Screening CC/C(=C(/c1ccc(O)cc1)c1ccc(OCCNC)cc1)c1ccccc1 returned nsP2pro primary 65%.
`Cc1c(C(=O)NCc2cccc(F)c2)oc2c1-c1[nH]ncc1CC2` gave nsP2pro primary -32%.
COc1ccc(S(=O)(=O)N2C[C@@H]3C[C@H](C2)c2c(NC(=O)c4ccccc4)ccc(=O)n2C3)cc1 was read as nsP2pro primary 4%.
For CS(=O)(=O)c1ccc(CN2CCC(C(O)c3ccccn3)CC2)cc1 (stereo not given) the results were nsP2pro primary 11µM*.
Screening COC(=O)C1=C(C)NC(C)=C(C(=O)OCC(C)C)C1c1ccccc1[N+](=O)[O-] (stereo not given) returned nsP2pro primary 9.9µM*, nsP2 cell sec inconclusive, NSP2 full ctr inconclusive, Furin counterscr -11%, nsP2 NS23 pep 15µM*, Papain cs 17%, nsP2pro confirm 10µM* and HCV NS3 4A cs inactive.
Screening Cc1cccc(N2CCN(S(=O)(=O)c3cc(C(=O)Nc4ccc(Oc5ccccc5)cc4)ccc3F)CC2C)c1 (stereo not given) returned nsP2pro primary -13%.
For FC(F)(F)c1ccccc1-c1cc(C(F)(F)F)c2nc(C3=NOC4(CCCCC4)C3)[nH]c2c1 the results were nsP2pro primary -8%.
For OCCN1CCN(CCCN2c3ccccc3Sc3ccc(C(F)(F)F)cc32)CC1 the results were nsP2pro primary 25%.
For Cc1ccc(-c2cc3n(n2)CCCN(C(=O)c2cc(CN4CCOCC4)on2)C3)o1 the results were nsP2pro primary 1µM*, nsP2 cell sec -9%, NSP2 full ctr 15µM*, Furin counterscr -7%, nsP2 NS23 pep inconclusive, Papain cs -5%, nsP2pro confirm 7.1µM* and HCV NS3 4A cs inconclusive.
`CC/C=C\CC1C(=O)CCC1CC(=O)OC` (stereo not given) gave nsP2pro primary -8%.
Screening Cc1c(P(=S)(c2ccccc2)c2ccccc2)c2ccccc2n1C(=O)NCc1ccccc1 returned nsP2pro primary -7%.
`CCOc1ccc(CCNC(=O)c2cc3ncccc3n2Cc2cccc(C)n2)cc1OCC` gave nsP2pro primary inactive.
For COc1ccccc1CN[C@H]1CCCN[C@H]1c1ccccc1 the results were nsP2pro primary -4%.
O=S1(=O)N=C(Sc2cc(C(F)(F)F)cc(C(F)(F)F)c2)c2ccccc21 was read as nsP2pro primary -2%.
`O=C(Nc1ccc(F)c(C(F)(F)F)c1)Nc1nnc(-c2cccnc2)s1` gave nsP2pro primary -1%.
CN(C)Cc1nnc(C2CC(NC(=O)Cc3c(F)cccc3Cl)C2)n1C (stereo not given) was read as nsP2pro primary -8%.
O=[N+]([O-])c1ccc(O/N=[N+](\[O-])N2CCN(c3ncccn3)CC2)c([N+](=O)[O-])c1 was read as nsP2pro primary -25%.
`CC(C)C1=NOC2(CCN(C(=O)C3CCCC3)CC2)C1` gave nsP2pro primary -7%[39.2 µM].
Nc1ncnc2c1ncn2[C@@H]1O[C@H](CSCC[C@H](N)C(=O)O)[C@@H](O)[C@H]1O was read as nsP2pro primary -18%.
For CC(C)c1cnn2c(NCc3ccccc3-n3cccn3)nc(OC3CCCNC3)nc12 (stereo not given) the results were nsP2pro primary 6%.
Screening COc1cccc(CNc2ccc(S(=O)(=O)Nc3ccccc3)cc2)c1O returned nsP2pro primary inactive.
Screening O=C1NS(=O)(=O)c2cc3c(cc21)C(=O)NS3(=O)=O returned nsP2pro primary 4%.
Screening COC(=O)[C@H](OC(C)=O)[C@H]1C(C)(C)C(=O)[C@H]2CC3=C4CC(=O)O[C@@H](c5ccoc5)[C@]4(C)CCC3[C@@]1(C)C2=O (stereo not given in full) returned nsP2pro primary -10%[10 µM].
For Cn1c(C(=O)Nc2ccc3c(c2)OCO3)cc2c1CCN(Cc1cccc(F)c1)C2 the results were nsP2pro primary -9%.
COC(=O)c1cc(CN2CCN(C(=N)N)CC2)cc(C(=O)N2CCN(C(=O)c3ccc(C(=N)N)cc3)CC2)c1 was read as nsP2pro primary inconclusive, nsP2 cell sec -4%, NSP2 full ctr 15µM*, Furin counterscr 9.2µM*, nsP2 NS23 pep inconclusive, Papain cs inconclusive, nsP2pro confirm inconclusive and HCV NS3 4A cs inactive.
Screening CCc1ccc(NC(=O)Cn2c(=O)c3cc(Cl)ccc3n3nncc23)cc1 returned nsP2pro primary -15%.
